Screening results as filed in PubChem.
CHRM1 agonist: human M1 muscarinic receptor agonism. P11229. CHO-K1 hM1, Fluo-8 calcium fluorescence, agonist mode; 0% DMSO, 100% acetylcholine EC100. activation, % at 3 µM. 360,000 compounds, 0.33% hits. AID 588814;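 active means activation above the run's mean compound activation plus 3 SD, cut at about 16% in these data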;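 further: peak over basal fluorescence ratio within a 140 s kinetic read after compound addition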
Target sequence (P11229 whole entry, looked up): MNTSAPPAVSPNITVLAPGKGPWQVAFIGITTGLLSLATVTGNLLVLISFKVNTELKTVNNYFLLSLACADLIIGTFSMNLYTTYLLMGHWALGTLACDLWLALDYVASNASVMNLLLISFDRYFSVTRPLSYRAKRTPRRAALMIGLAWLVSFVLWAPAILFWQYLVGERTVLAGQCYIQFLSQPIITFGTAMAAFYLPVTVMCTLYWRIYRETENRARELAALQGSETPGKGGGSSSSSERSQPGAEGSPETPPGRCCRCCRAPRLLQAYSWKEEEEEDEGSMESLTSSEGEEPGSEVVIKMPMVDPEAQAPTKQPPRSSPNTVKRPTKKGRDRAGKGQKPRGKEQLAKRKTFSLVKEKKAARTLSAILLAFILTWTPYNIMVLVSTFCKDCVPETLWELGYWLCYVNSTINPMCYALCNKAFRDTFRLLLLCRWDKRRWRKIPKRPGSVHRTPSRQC
CHO-K1 Ca ag: counter-screen for M1 agonists: effect in parental CHO-K1 cells | Fluo-8 calcium fluorescence; scaled to maximal ATP response, vehicle zero | activation, % at 3 µM | 360,000 compounds, 0.48% hits; in the data active means activation above about 15%;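 further: untransfected CHO-K1 host cells lacking M1 receptor as counterscreen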
CHRM1 PAM: potentiates human M1 receptor response to acetylcholine; P11229; CHO-K1 hM1, Fluo-8 calcium fluorescence, ACh EC20; 0% = ACh EC20, 100% = maximal ACh; activation, % at 3 µM; AID 588819; 360,000 compounds, 0.088% hits; in the data active means activation above about 19%, passing the limit was not always enough
CHO-K1 Ca antag: nonselective inhibitor or artifact in parental CHO-K1 cells; ATP-induced calcium, Fluo-8 fluorescence; inhibition, % at 3 µM; 360,000 compounds, 0.6% hits; AID 602250;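 active means inhibition above a per-plate cutoff, the plate's mean sample inhibition plus 3 SD, cut at about 24% in these data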;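 further: 0% = DMSO plus EC80 ATP and 100% = DMSO alone without ATP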
M1 antag: human CHRM1 antagonism. P11229. CHO-K1 hM1, Fluo-8 calcium fluorescence, ACh EC80 antagonist. inhibition, % at 3 µM. 360,000 compounds, 1.3% hits;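 active means percent inhibition above its own plate's cutoff, namely the mean of that plate's compound wells plus 3 SD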;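 further: peak over basal fluorescence ratio during 140 s after agonist addition; 0% = ACh EC80 plus DMSO and 100% = DMSO alone without agonist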
M1 PAM parental: counter-screen for M1 PAMs: effect in parental CHO-K1 cells. AID 602247. 360,000 compounds, 0.02% hits. activation, % at 3 µM. ATP EC20, Fluo-8 calcium fluorescence; 0% at ATP EC20, 100% at ATP max;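 active means activation above the run cutoff, the mean activation of all test compounds plus 3 SD, cut at about 40% in these data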;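 further: peak over basal fluorescence ratio in a 140 s read after ATP addition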
Numbers without * were called inactive. A selection: hits, their analogues and other compounds. The true share with any hit is near 2.3%.

SMILES	CHRM1 agonist	CHO-K1 Ca ag	CHRM1 PAM	CHO-K1 Ca antag	M1 antag	M1 PAM parental
Cc1nn(C(C)C(=O)NCCc2ccco2)c(=O)c2nn(-c3ccccc3)c(C)c12 (centres undefined)	-1	0	31*	-13	19	21
CC1SC(c2ccccc2)N(CC(O)c2ccc([N+](=O)[O-])cc2)C1=O (centres undefined)	-7	0	3	25*	-5	-13
Cc1cc(C)cc(OCC(=O)OCC(=O)N(CC(C)C)c2c(N)n(Cc3ccccc3)c(=O)[nH]c2=O)c1	-3	1	3	-5	-18	-8
CCCCOc1ccc(C(=O)NCCOc2cccc(OC)c2)cc1	-9	-1	1	-13	2	9
CNc1ccc(-c2cccc(CO)c2)cn1	-4	0	-4	4	1	-14
C=CCn1c(-c2csc3c2CCC(C)C3)n[nH]c1=S (centres undefined)	-13	0	-13	7	0	-7
O=C(/C=C/c1cn(-c2ccccc2)nc1-c1ccccc1)Nc1ccc(C(=O)O)cc1	-5	0	-21	-3	98*	2
CC1(C)Oc2ccc3ccc(=O)oc3c2/C(=C/Nc2cccc(O)c2)C1=O	-2	1	-12	29*	14	-10
Cc1ccc2c(c1)N(C(C)C(=O)NCc1ccc3c(c1)OCO3)C(=O)CO2 (centres undefined)	-5	1	1	-15	-4	10
COc1ccc(C(C(N)=O)c2ncc(C(F)(F)F)cc2Cl)cc1OC (centres undefined)	-5	0	3	-8	-3	-2
O=[N+]([O-])c1ccc(N2CCN(C(=S)NC3CCCCC3)CC2)cc1	2	9	-21	9	21*	4
CC1(c2ccc(Cl)cc2)NC(=O)N(CC(=O)Nc2cccnc2Cl)C1=O (centres undefined)	22*	17*	6	-8	-10	14
CCN1/C(=C/c2ccc3cccc(C)c3[n+]2CC)Sc2ccccc21	14	10	-7	24	51*	8
CCOC(=O)c1sc(NC(=O)CSc2n[nH]c(-c3ccccc3)n2)c(C#N)c1C	5	10	-15	27*	19	1
COc1ccc(C2CC=C(C(C)=O)CN2S(=O)(=O)c2ccccc2)cc1 (centres undefined)	-5	2	13	24*	-7	7
CCC1CCCCN1CCNC(=O)C1CCN(S(=O)(=O)c2c(C)noc2C)CC1 (centres undefined)	-7	1	-24	5	48*	-1
Cn1c2c(c(=O)n(C)c1=O)C(C(F)(F)F)(C(F)(F)F)N=C(c1ccc(Cl)cc1)N2	5	11	-9	19	24*	8
CCCc1cc(=O)n2nc(N3CCC(C(=O)Nc4cccc(C(C)=O)c4)CC3)sc2n1	3	0	15	-6	-11	2
COc1ccc2[nH]c3c(NCCCOC(C)C)ncnc3c2c1	-8	2	-13	-7	11	-1
CSc1ccc(CN2CCC(Oc3ccc(C(=O)N4CCCC4)cc3)CC2)cc1	-5	0	-23	-1	87*	0
CCOC(=O)C(=O)C1=C(N2CCOCC2)/C(=C\c2cccc([N+](=O)[O-])c2)CC1	-4	0	2	-7	-9	14
O=S(=O)(c1ccc(N2CCN(c3ccc(F)cc3)CC2)cc1)N1CCCC1	-4	0	7	-3	-8	2
C(C#CCCCCCCCCC[n+]1ccccc1)#CCCCCCCCCC[n+]1ccccc1	-5	1	-27	-6	98*	15
CC(C)Oc1ccc(C(=O)Nc2ccc(N3CCCC3)cc2)cc1	-9	-1	-13	12	29*	-6
Cc1cc(C)nc(/N=C(\N)Nc2ccc(OCCC(C)C)cc2)n1	33*	33*	-30	52*	84*	-12
SMILES	CHRM1 agonist	CHO-K1 Ca ag	CHRM1 PAM	CHO-K1 Ca antag	M1 antag	M1 PAM parental
O=C(COC(=O)CNC(=O)c1cccc(OC(F)F)c1)NNC(=O)c1ccccc1	-2	4	-7	-11	17	2
C=Cc1ccc(Cn2c(C)c(C(=O)NCCC#N)sc2=O)cc1	-3	1	9	-2	-13	16
CCOC(=O)C1CCCN(C(=S)Nc2ccc(S(=O)(=O)N3CCOCC3)cc2)C1 (centres undefined)	63*	1	-30	-10	54*	6
NNC(=O)c1sccc1OCc1ccc(F)cc1	-1	1	12	-3	-12	11
CCN(C(=O)COC(=O)CNC(=O)c1ccc(C)s1)c1ccccc1	-5	0	10	-4	-1	13
CCOC(=O)Cc1csc(NC(=O)c2sc3nc4ccc(C)cc4cc3c2N)n1	0	3	34*	-13	-6	20
COc1ccc(-c2csc(NC(=O)c3ccccc3NS(=O)(=O)c3ccc(F)c(F)c3)n2)cc1	2	15*	-16	23	43*	-14
CCN(CC)S(=O)(=O)c1ccc(C)c(NC(=O)CNc2cccc(S(=O)(=O)N3CCOCC3)c2)c1	-1	9	-2	11	3	3
CCc1ccc(NC(=O)CSc2nc3ccccc3c(=O)n2CCCC(=O)N2CCCC2)cc1	1	0	10	25*	-6	-4
CC(=O)N1CCc2cc(S(=O)(=O)NC3CCCc4ccccc43)ccc21 (centres undefined)	3	5	-10	34*	23	-8
CS(=O)CC(O)(c1ccc(F)cc1)C1CC1 (centres undefined)	-2	0	1	-4	-6	-1
Cc1cccnc1C(NC(=O)C1CCN(Cc2ccc3ccccc3n2)CC1)c1ccc(Cl)cc1 (centres undefined)	-8	1	-24	1	31*	-7
COc1ccc(C(=O)C2CCCN(C(=O)CCc3ccccn3)C2)c(C)c1 (centres undefined)	-1	2	-1	-8	11	-6
COc1ccc(-c2csc(NC(C)=O)n2)cc1OC	-4	0	5	-6	-13	12
CCN1C(=O)[C@H]2[C@@H](c3ccc(-c4ccc(F)cc4)c(OC)c3)N[C@@](Cc3ccccc3)(C(=O)OC)[C@H]2C1=O	-2	0	5	-7	-3	2
CCSc1nsc(NC(=O)Nc2ccc(F)cc2F)n1	2	9	-6	20	13	-6
O=C(C1CCC(CNc2nc(=S)[nH]c3ccccc23)CC1)N1CCN(c2ccc(F)cc2)CC1 (centres undefined)	-7	0	-13	-2	33*	-10
CSc1ccccc1C(=O)C1CCCN(Cc2c(C)n(C)n(-c3ccccc3)c2=O)C1 (centres undefined)	-13	7	-33	15	79*	-7
